Data reported in PubChem BioAssay (NCATS).
Where “and” joins values, the source holds several entries; their conditions need not be identical. Equal entries are not always repeated. Inconclusive results are not listed. Calls of active or inactive are those of the source. Calls come from the whole dose curve; as a rule, active = well fitted inhibition curve with a large enough effect; inconclusive = small, poorly fitted or top-dose-only effect; inactive = flat fitted curve, though single readings scatter.

What was measured:
GB4 = experiment: qHTS profiling for inhibitors of Plasmodium falciparum proliferation (AID 504749); note: potency is the fitted concentration of half-maximal effect; conditions: P. falciparum in erythrocytes, SYBR Green DNA, 72 h; series mostly up to 28.7 µM
Method in brief: (§1)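 Each compound contacts P. falciparum-infected red blood cells for 72 h at 37 C; lysis buffer (Tris, EDTA, saponin, Triton X, SYBR Green I) is added and fluorescence measured next morning; values normalized to controls.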

HB3 = experiment: as above; conditions: P. falciparum in erythrocytes, SYBR Green DNA, 72 h; series mostly up to 28.7 µM
Method in brief: as §1

ICS = experiment: as above; conditions: P. falciparum in erythrocytes, SYBR Green DNA, 72 h; series mostly up to 28.7 µM
Method in brief: as §1

JCK = experiment: as above; conditions: P. falciparum in erythrocytes, SYBR Green DNA, 72 h; series mostly up to 28.7 µM
Method in brief: as §1

N140 = experiment: as above; conditions: P. falciparum in erythrocytes, SYBR Green DNA, 72 h; series mostly up to 28.7 µM
Method in brief: as §1

P93_24 = experiment: as above; conditions: P. falciparum in erythrocytes, SYBR Green DNA, 72 h; series mostly up to 28.7 µM
Method in brief: as §1

P94_40 = experiment: as above; conditions: P. falciparum in erythrocytes, SYBR Green DNA, 72 h; series mostly up to 28.7 µM
Method in brief: as §1

PAD = experiment: as above; conditions: P. falciparum in erythrocytes, SYBR Green DNA, 72 h; series mostly up to 28.7 µM
Method in brief: as §1

PC15 = experiment: as above; conditions: P. falciparum in erythrocytes, SYBR Green DNA, 72 h; series mostly up to 28.7 µM
Method in brief: as §1

PC26 = experiment: as above; conditions: P. falciparum in erythrocytes, SYBR Green DNA, 72 h; series mostly up to 28.7 µM
Method in brief: as §1

PC49 = experiment: as above; conditions: P. falciparum in erythrocytes, SYBR Green DNA, 72 h; series mostly up to 28.7 µM
Method in brief: as §1

SC27B = experiment: as above; conditions: P. falciparum in erythrocytes, SYBR Green DNA, 72 h; series mostly up to 28.7 µM
Method in brief: as §1

TAB109 = experiment: as above; conditions: P. falciparum in erythrocytes, SYBR Green DNA, 72 h; series mostly up to 28.7 µM
Method in brief: as §1

TAB113 = experiment: as above; conditions: P. falciparum in erythrocytes, SYBR Green DNA, 72 h; series mostly up to 28.7 µM
Method in brief: as §1

TAB165 = experiment: as above; conditions: P. falciparum in erythrocytes, SYBR Green DNA, 72 h; series mostly up to 28.7 µM
Method in brief: as §1

W2 = experiment: as above; conditions: P. falciparum in erythrocytes, SYBR Green DNA, 72 h; series mostly up to 28.7 µM
Method in brief: as §1

CRL-7250 = normal cell line; experiment: Cytotoxic Profiling of Annotated Libraries Using Quantitative High-Throughput Screening (AID 1296008); conditions: Five cell lines viability, CellTiter-Glo ATP luminescence, 48-72 h; max response: hits give low values; for max response: % is set by controls: 0 for no effect and ±100 for the full control effect
Method in brief: (§2)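 Cells exposed to compounds for 48 or 72 hr at 37 degrees Celsius. Viability read as ATP-coupled luminescence with CellTiter-Glo after 10 min at room temperature.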

HEK293 = experiment: as above; conditions: Five cell lines viability, CellTiter-Glo ATP luminescence, 48-72 h; max response: hits give low values
Method in brief: as §2

HaCat = experiment: as above; conditions: Five cell lines viability, CellTiter-Glo ATP luminescence, 48-72 h; max response: hits give low values
Method in brief: as §2

KB-3-1 = experiment: as above; conditions: Five cell lines viability, CellTiter-Glo ATP luminescence, 48-72 h; max response: hits give low values
Method in brief: as §2
Note: nearly all actives have a fitted effect of over 60% in size.

O=C1c2c(O)cccc2Cc2cccc(O)c21
inactive: Potency (GB4) | Potency (HB3) | Potency (ICS) | Potency (JCK) | Potency (N140) | Potency (P93_24) | Potency (P94_40) | Potency (PAD) | Potency (PC15) | Potency (PC26) | Potency (PC49) | Potency (SC27B) | Potency (TAB109) | Potency (TAB113) | Potency (TAB165) | Potency (W2) | max response (CRL-7250) 0.516% | outcome (HEK293) | outcome (HaCat) | max response (KB-3-1) -0.793%

Cc1cc(CC(=O)O)n(C)c1C(=O)c1ccc(Cl)cc1
inactive: Potency (GB4) | Potency (HB3) | Potency (ICS) | Potency (JCK) | Potency (N140) | Potency (P93_24) | Potency (P94_40) | Potency (PAD) | Potency (PC15) | Potency (PC26) | Potency (PC49) | Potency (SC27B) | Potency (TAB109) | Potency (TAB113) | Potency (TAB165) | Potency (W2) | outcome (CRL-7250) | outcome (HEK293) | max response (HaCat) -1.31% | max response (KB-3-1) -2.26% and -15.1%

Nc1nc2c(ncn2CCC(CO)CO)c(=O)[nH]1
inactive: Potency (GB4) | Potency (HB3) | Potency (ICS) | Potency (JCK) | Potency (N140) | Potency (P93_24) | Potency (P94_40) | Potency (PAD) | Potency (PC15) | Potency (PC26) | Potency (PC49) | Potency (SC27B) | Potency (TAB109) | Potency (TAB113) | Potency (TAB165) | Potency (W2) | max response (CRL-7250) -22.4% and -4.66% | max response (HEK293) -4.76% and -4.47% | outcome (HaCat) | max response (KB-3-1) 13.5% and 1.71%

Nc1ncnc2c1ncn2[C@@H]1O[C@H](CO)[C@@H](O)[C@H]1O
inactive: Potency (GB4) | Potency (HB3) | Potency (ICS) | Potency (JCK) | Potency (N140) | Potency (P94_40) | Potency (PAD) | Potency (PC15) | Potency (PC26) | Potency (PC49) | Potency (SC27B) | Potency (TAB109) | Potency (TAB113) | Potency (TAB165) | Potency (W2) | outcome (CRL-7250) | max response (HEK293) 1.55% | outcome (HaCat) | max response (KB-3-1) 15.4%

NCCNCCNCCN
inactive: Potency (GB4) | Potency (HB3) | Potency (ICS) | Potency (JCK) | Potency (N140) | Potency (P93_24) | Potency (PAD) | Potency (PC15) | Potency (PC26) | Potency (PC49) | Potency (SC27B) | Potency (TAB109) | Potency (TAB113) | Potency (TAB165) | Potency (W2) | max response (CRL-7250) 1.87% | outcome (HEK293) | outcome (HaCat) | max response (KB-3-1) -5.28%

NS(=O)(=O)c1cc2c(cc1Cl)NC(CSCc1ccccc1)=NS2(=O)=O
inactive: Potency (GB4) | Potency (HB3) | Potency (ICS) | Potency (JCK) | Potency (N140) | Potency (P93_24) | Potency (P94_40) | Potency (PAD) | Potency (PC15) | Potency (PC26) | Potency (PC49) | Potency (SC27B) | Potency (TAB109) | Potency (TAB113) | Potency (TAB165) | Potency (W2) | max response (CRL-7250) -1.78% | outcome (HEK293) | max response (HaCat) -9.13% | max response (KB-3-1) 1.03%

NC1CCN(c2cccc(Cl)n2)CC1
inactive: Potency (HB3) | Potency (ICS) | Potency (JCK) | Potency (N140) | Potency (PAD) | Potency (PC15) | Potency (PC26) | Potency (PC49) | Potency (SC27B) | Potency (TAB109) | Potency (TAB113) | Potency (TAB165) | max response (CRL-7250) 0.115% | max response (HEK293) -9.08% | outcome (HaCat) | max response (KB-3-1) 2%
active: Potency (GB4) 7.57 µM | Potency (W2) 6.01 µM

O=C(O)c1ccccc1O
inactive: Potency (GB4) | Potency (HB3) | Potency (ICS) | Potency (JCK) | Potency (N140) | Potency (P93_24) | Potency (P94_40) | Potency (PAD) | Potency (PC15) | Potency (PC26) | Potency (PC49) | Potency (SC27B) | Potency (TAB109) | Potency (TAB113) | Potency (TAB165) | Potency (W2) | max response (CRL-7250) 0.122% | outcome (HEK293) | max response (HaCat) 2.15% | max response (KB-3-1) 7.74% and -13.4%

O=c1cc(CO)occ1O
inactive: Potency (GB4) | Potency (HB3) | Potency (ICS) | Potency (JCK) | Potency (N140) | Potency (P93_24) | Potency (P94_40) | Potency (PAD) | Potency (PC15) | Potency (PC26) | Potency (PC49) | Potency (SC27B) | Potency (TAB109) | Potency (TAB113) | Potency (TAB165) | Potency (W2) | max response (CRL-7250) -3.51% | outcome (HEK293) | max response (HaCat) 2.79% | max response (KB-3-1) 1.74% and -12.5%

CC(C)(C)NCC(O)COc1ccc(NC(=O)NC2CCCCC2)cc1 (stereo unspecified)
inactive: Potency (GB4) | Potency (HB3) | Potency (ICS) | Potency (JCK) | Potency (N140) | Potency (P93_24) | Potency (P94_40) | Potency (PAD) | Potency (PC15) | Potency (PC26) | Potency (PC49) | Potency (SC27B) | Potency (TAB109) | Potency (TAB113) | Potency (TAB165) | Potency (W2) | outcome (CRL-7250) | outcome (HEK293) | outcome (HaCat) | max response (KB-3-1) 0.958%
